# Legend:
# Experiment in all cases: DAPPL (digital affinity profiling via proximity ligation, sequencing); 10 mM Tris-HCl pH 7.5, 50 mM NaCl, 1 mM DTT, 4% glycerol, room temperature, 30 min; GST-TFs on glutathione beads, 16-mer random dsDNA library, 0.1% formaldehyde crosslink after washing; high values mean tight binding
# Settings in all cases: protein: recombinant; tags: N-terminal GST; dsDNA, one strand shown
# FLI1 = target: T1, FLI1 (Homo sapiens, UniProt Q01543 1-452)
# T1 sequence: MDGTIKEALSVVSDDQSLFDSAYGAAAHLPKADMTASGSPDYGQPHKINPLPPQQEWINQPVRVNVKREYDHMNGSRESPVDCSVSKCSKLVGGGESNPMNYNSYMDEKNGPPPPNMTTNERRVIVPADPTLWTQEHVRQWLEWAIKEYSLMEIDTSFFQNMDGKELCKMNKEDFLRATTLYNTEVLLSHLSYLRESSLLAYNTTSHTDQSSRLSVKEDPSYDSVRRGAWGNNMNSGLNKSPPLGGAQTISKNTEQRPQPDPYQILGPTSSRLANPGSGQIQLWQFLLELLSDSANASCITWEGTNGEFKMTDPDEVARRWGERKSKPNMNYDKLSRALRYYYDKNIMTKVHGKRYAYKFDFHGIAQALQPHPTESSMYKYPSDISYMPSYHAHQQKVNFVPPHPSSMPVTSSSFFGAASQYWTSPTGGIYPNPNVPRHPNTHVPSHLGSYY
# In short: (§1)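 After expression in yeast as GST fusions, human transcription factors were bound to glutathione beads, DNA-barcoded and mixed with a tag-only sample. The pools were incubated with 200 nmole of a 16-mer random double-stranded DNA library in Tris/NaCl/DTT/glycerol buffer (30 min, room temperature), washed and crosslinked with 0.1% formaldehyde. Proximity ligation with BsaI/T4 ligase ran for 1 h at 37 °C, before PCR amplification and sequencing on an Illumina NextSeq500. Binding signal is a hexamer's read frequency for a factor divided by its frequency for the tag-only sample.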
# ELK1 = target: T2, ELK1 (Homo sapiens, UniProt P19419 1-428)
# T2 sequence: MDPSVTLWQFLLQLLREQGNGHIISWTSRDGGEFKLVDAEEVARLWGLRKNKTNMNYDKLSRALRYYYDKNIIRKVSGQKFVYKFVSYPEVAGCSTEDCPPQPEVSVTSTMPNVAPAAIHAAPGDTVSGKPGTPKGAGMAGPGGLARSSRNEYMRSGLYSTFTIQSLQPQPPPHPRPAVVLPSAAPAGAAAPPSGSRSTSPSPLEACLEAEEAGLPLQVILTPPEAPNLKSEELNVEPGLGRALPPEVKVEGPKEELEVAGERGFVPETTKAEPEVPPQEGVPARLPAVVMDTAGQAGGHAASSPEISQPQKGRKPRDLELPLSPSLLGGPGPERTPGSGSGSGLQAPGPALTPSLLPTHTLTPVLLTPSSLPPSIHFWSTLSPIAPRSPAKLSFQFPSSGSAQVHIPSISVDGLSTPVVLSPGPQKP
# In short: as §1
# GABPA = target: T3, GABPA (Homo sapiens, UniProt Q06546 1-454)
# T3 sequence: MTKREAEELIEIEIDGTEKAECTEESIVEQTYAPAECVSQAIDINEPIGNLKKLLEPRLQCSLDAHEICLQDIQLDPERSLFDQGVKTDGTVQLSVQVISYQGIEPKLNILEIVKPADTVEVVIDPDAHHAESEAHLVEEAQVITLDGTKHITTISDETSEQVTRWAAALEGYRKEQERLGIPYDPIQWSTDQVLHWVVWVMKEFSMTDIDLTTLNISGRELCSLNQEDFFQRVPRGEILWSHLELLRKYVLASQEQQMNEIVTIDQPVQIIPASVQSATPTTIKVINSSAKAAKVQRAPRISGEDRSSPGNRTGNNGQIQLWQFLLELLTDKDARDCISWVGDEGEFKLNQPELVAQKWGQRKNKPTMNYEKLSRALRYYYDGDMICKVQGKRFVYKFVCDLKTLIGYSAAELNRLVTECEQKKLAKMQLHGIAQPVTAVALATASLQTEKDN
# In short: as §1
# ERG = target: T4, ERG (Homo sapiens, UniProt P11308 1-479)
# T4 sequence: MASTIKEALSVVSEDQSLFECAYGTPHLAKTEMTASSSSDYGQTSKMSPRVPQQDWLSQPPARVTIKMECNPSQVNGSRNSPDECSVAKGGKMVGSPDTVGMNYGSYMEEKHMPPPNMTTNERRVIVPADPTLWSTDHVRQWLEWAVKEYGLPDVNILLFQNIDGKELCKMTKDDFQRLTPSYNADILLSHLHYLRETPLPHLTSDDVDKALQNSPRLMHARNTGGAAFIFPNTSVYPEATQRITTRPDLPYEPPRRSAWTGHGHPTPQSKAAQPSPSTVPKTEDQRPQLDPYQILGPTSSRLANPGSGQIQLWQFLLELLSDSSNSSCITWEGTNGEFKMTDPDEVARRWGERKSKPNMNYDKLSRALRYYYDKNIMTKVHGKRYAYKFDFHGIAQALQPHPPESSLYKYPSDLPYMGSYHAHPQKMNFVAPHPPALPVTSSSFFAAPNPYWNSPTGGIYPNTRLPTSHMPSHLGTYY
# In short: as §1
# ELF1 = ELF1 (Homo sapiens, UniProt P32519 1-619)
# Chain of ELF1 (P32519 whole entry): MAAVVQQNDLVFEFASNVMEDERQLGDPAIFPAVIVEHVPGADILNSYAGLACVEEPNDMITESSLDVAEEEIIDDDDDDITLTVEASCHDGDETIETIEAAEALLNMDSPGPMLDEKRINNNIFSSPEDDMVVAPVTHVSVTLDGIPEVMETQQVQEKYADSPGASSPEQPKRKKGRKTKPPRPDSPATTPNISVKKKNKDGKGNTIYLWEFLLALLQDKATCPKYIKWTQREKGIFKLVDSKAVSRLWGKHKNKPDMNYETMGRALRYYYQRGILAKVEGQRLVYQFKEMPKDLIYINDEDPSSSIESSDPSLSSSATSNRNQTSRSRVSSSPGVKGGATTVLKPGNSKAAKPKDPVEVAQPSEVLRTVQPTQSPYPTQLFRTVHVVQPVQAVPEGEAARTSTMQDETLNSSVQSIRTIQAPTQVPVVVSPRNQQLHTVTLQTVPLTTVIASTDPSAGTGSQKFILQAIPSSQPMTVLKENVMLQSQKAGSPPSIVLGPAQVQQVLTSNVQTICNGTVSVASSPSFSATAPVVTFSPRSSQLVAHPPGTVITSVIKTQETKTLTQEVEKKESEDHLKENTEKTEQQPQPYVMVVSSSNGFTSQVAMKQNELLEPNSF
# In short: as §1
# EHF = target: T5, EHF (Homo sapiens, UniProt Q9NZC4 1-300)
# T5 sequence: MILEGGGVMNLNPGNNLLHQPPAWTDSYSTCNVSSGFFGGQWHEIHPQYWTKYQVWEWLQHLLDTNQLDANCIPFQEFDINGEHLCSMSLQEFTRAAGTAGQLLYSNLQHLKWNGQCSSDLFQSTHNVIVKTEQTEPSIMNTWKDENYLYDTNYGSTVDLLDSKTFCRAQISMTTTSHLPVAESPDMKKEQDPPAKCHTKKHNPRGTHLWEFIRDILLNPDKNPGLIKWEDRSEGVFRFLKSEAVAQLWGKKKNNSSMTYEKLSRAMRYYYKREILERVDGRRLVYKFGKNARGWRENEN
# In short: as §1
# SPI1 = SPI1 (Homo sapiens, UniProt P17947 1-270)
# In short: as §1
# SPIB = SPIB (Homo sapiens, UniProt Q01892 1-262)
# Chain of SPIB (Q01892 whole entry): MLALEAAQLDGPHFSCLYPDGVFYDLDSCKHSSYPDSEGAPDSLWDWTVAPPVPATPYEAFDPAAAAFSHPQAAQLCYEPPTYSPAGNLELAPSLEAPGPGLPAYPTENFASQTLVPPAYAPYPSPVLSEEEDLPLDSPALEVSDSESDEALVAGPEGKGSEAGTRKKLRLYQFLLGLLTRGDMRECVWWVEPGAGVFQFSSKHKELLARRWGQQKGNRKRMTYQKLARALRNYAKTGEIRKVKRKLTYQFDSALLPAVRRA
# In short: as §1
# ELK3 = target: T6, ELK3 (Homo sapiens, UniProt P41970 1-407)
# T6 sequence: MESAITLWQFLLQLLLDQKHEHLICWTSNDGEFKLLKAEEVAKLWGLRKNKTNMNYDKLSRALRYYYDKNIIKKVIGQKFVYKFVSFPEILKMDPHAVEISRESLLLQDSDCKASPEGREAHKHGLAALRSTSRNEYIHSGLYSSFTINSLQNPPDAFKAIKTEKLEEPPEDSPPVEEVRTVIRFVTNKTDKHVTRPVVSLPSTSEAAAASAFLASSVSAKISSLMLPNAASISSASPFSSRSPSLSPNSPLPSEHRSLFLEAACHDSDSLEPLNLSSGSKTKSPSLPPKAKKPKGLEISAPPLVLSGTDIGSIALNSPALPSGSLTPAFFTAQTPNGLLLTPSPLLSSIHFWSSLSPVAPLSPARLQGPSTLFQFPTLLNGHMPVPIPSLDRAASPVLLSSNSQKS
# In short: as §1
sequence,measurement,setting,value
GTCTCA,binding signal,FLI1,"1.34 fold enrichment (6-mer frequency, TF over GST control)"
same,binding signal,ELK1,"1.32 fold enrichment (6-mer frequency, TF over GST control)"
same,binding signal,GABPA,"1.35 fold enrichment (6-mer frequency, TF over GST control)"
same,binding signal,ERG,"1.36 fold enrichment (6-mer frequency, TF over GST control)"
same,binding signal,ELF1,"1.41 fold enrichment (6-mer frequency, TF over GST control)"
same,binding signal,EHF,"1.32 fold enrichment (6-mer frequency, TF over GST control)"
same,binding signal,SPI1,"1.39 fold enrichment (6-mer frequency, TF over GST control)"
same,binding signal,SPIB,"1.41 fold enrichment (6-mer frequency, TF over GST control)"
same,binding signal,ELK3,"1.32 fold enrichment (6-mer frequency, TF over GST control)"

# Source: article PMC7862700, “An all-to-all approach to the identification of sequence-specific readers for epigenetic DNA modifications on cytosine”
